High-throughput results (PubChem BioAssay)
Rows were chosen to be rich in hits. Some 2.9% of all compounds tested hit in one or more screens of this group.
SNCA expr inh: Primary qHTS assay for inhibitors of alpha-synuclein gene (SNCA) expression. HEK-293 SNCA-luciferase knock-in, luminescence, 24 h. AID 1671194, 2021. Potency, µM (series often up to 57.2 µM), usual class: inhibitors. actives 0.17% (n = 140,000); note: nearly all actives have a fitted effect of over 45% in size
KDM5B inh: Primary screen for KDM5B Histone Demethylases FDH-coupled qHTS. Lysine-specific demethylase 5B (Homo sapiens), Q9UGL1. KDM5B demethylase, FDH-coupled NADH fluorescence (FDH is formaldehyde dehydrogenase). Potency, µM (top dose mostly 57.7 µM), usual class: inhibitors. actives 2.6% (n = 220,000). AID 1347165, 2019; note: nearly all actives have a fitted effect of over 70% in size
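qHTS format, multiple compound concentrations. Buffer 50 mM HEPES pH 7.5/0.01% Tween-20; 200 nM KDM5BΔAP final; 10 min compound preincubation; substrate-mix levels 12.5 µM peptide, 25 µM α-KG, 0.25 mM NAD⁺; 30 min RT; ΔRFU.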
SNCA viab count: GF-AFC viability counterscreen for inhibitors of alpha-synuclein gene (SNCA) expression; HEK-293-SNCA-luc viability, GF-AFC fluorescence, 24 h; Potency, µM (highest dose often 57.1 µM), most hits filed as cytotoxic; actives 0.12% (n = 150,000); AID 1671193, 2021; note: nearly all actives have a fitted effect of over 30% in size
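HEK-293-SNCA-luc cells (1500/well) plated 24 h, then exposed 24 h to a dilution series; GF-AFC added 30 min at 37C, fluorescence 405/540 nm; normalised to medium-only and DMSO wells, Hill fit.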
IP6K1 inh: Primary qHTS assay for small molecule inhibitors of Inositol hexaphosphate kinase 1 (IP6K1). Inositol hexakisphosphate kinase 1 (Homo sapiens), Q92551. IP6K1 kinase, ADP-Glo luminescence, 2 h; active compounds read low. activity change, % (series mostly up to about 58 µM). actives 0.81% (n = 140,000). AID 1645851, 2021; in the data active = activity change below about -25%
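ADP-Glo luminescence measures ADP made by human IP6K1 during a 2 h RT reaction with ATP/IP6 (mix at 1.3 mM/130 uM); top library doses 57.5 and 19.1 uM final.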
Each line names hits and unclear results; the compound was inactive in the other large screens. Unless noted, calls come from the whole dose curve; as a rule, active = well fitted curve in the direction sought with a large enough effect; inconclusive = small, poorly fitted or top-dose-only effect, or another doubt; inactive = no such curve, though single readings can be large; an effect the other way counts as inactive or inconclusive.

Cc1noc(-c2ccn3c(CNC(=O)CCC4CCCC4)nnc3c2)n1	KDM5B inh 22µM
Fc1ccccc1-c1noc(N2CCOCC2)n1	none
c1c[nH]c(-c2nc3ccncc3[nH]2)c1	KDM5B inh 31.6µM
c1ccc(Nc2cc3c(cn2)CN(Cc2ccccn2)CCN3)cc1	KDM5B inh 32µM
CCCNC(=O)c1cc2c(=O)[nH]c(-c3ccccc3)cn2n1	KDM5B inh 25.1µM
CC1CCC(NC(=O)c2noc(-c3ccc(C#N)cc3)n2)CC1 (centres undefined)	none
O=C(c1nc(-c2ccc(F)cc2)c2ccccn12)N1CCOCC1	KDM5B inh 32µM
COc1ccc2cc(CN3CCC(OC)CC3)c(-c3cccc(C)c3)nc2c1	KDM5B inh 25µM
COc1cc(-c2nc(-c3c(C)noc3C)cc3[nH]c(C)cc23)ccn1	KDM5B inh 32µM
Cn1ncc2c(N[C@H]3C[C@H]4C(=O)NCC(=O)N4C3)nc(C3CCCC3)nc21	SNCA expr inh inconclusive
Cc1noc(C2CC3(CCN(C(=O)C4CCC4)CC3)CN2C)n1 (centres undefined)	none
O=C(COc1ccccc1)N1CCC(N2CC3CC(C2)[C@H]2CCCC(=O)N2C3)CC1 (some centres undefined)	KDM5B inh 22µM
COCCNC(=O)c1ccc2c(c1)N(C)C(CC(=O)NCCO)CO2 (centres undefined)	KDM5B inh 28µM
COc1cc(-c2onc(C)c2C(=O)NCCCSC)cc(OC)c1OC	KDM5B inh 32µM
COc1ccc2c(c1)C=C(C(=O)Nc1ccc(C(=O)OC(C)C)cc1)C=CO2	none (no result: SNCA expr inh, SNCA viab count, IP6K1 inh)
CN1CCC(Cn2ccc3c(N4CCOCC4)nc(-c4cccc(N5CCOCC5)c4)cc32)CC1	none
Cc1ccc2c(c1)N(CCC(=O)NCc1ccc(F)cc1)C(=O)CO2	KDM5B inh inconclusive
COc1ccccc1-c1nc(C(=O)N2CCOCC2)n2ccncc12	KDM5B inh 100µM
COc1cc(F)ccc1-c1ccnc2nc(CC(C)C)nn12	KDM5B inh 28.2µM
N#Cc1cnc(N2CC3CCC(C2)N3CC(F)(F)F)s1	none
CC(C)CNC(=O)c1cc(C2CC2)nc2onc(C3CCNC3)c12 (centres undefined)	KDM5B inh 100µM
O=C1CN(Cc2ccc(-c3ccccc3)cc2)CCN1c1ccc(Cl)nn1	none
C=CCNC(=O)[C@@H]1[C@H](c2cc(OC)c(OC)c(OC)c2)c2cc3c(cc2[C@H](O)[C@H]1CO)OCO3	none
Cn1cc(CN2C[C@@H]3C[C@H](C2)c2ccc(NC(=O)COc4ccccc4)c(=O)n2C3)c2ccccc21	SNCA expr inh inconclusive, KDM5B inh 28µM
CC(C)CNc1ccc2c(n1)C(C)(C(=O)Nc1cccnc1)CN(Cc1ccccc1)C2 (centres undefined)	SNCA expr inh inconclusive, KDM5B inh 32µM
N#Cc1c(C(F)(F)F)cc(-c2ccccc2)nc1SCCc1ccccc1	none (no result: SNCA expr inh, SNCA viab count, IP6K1 inh)
CN(C)c1ncc2c(n1)CCCC2NC(=O)CN1C(=O)NC(C)(C)C1=O (centres undefined)	KDM5B inh inconclusive
Cn1ccnc1CN1C[C@@H]2C[C@H]1C(=O)N(CC1CC1)c1ccccc1O2	SNCA expr inh inconclusive
CCc1nc2nccc(-c3ccsc3)n2n1	KDM5B inh 25µM
Cc1cccc(C)c1-c1nc(C(=O)N(C)C)n2ccccc12	KDM5B inh 40µM
CNC(=O)c1cc(C2CC2)nc2c1c(C1CCN(C(=O)N(C)C)CC1)nn2C	none (no result: SNCA expr inh, KDM5B inh, SNCA viab count)
Cc1nnc(NC2CC(c3cc(=O)[nH]c(C4CC4)n3)C2)c2ccccc12 (centres undefined)	none
COc1cc(-c2nccc3c(=O)cc(N4CCOCC4)oc23)ccn1	KDM5B inh 25.1µM
O=C([C@@H]1C[C@H](Oc2ccccc2)CN1C(=O)c1cc2ccccc2[nH]1)N1CCOCC1	KDM5B inh inconclusive
Cc1cccc(-c2ccc(C=O)cc2)c1	KDM5B inh 44.7µM
CNC(=O)c1cc(-c2cnn(C)c2C)cc2c1OCCN2Cc1cccnc1	KDM5B inh 35µM, SNCA viab count inconclusive
CCCc1noc(-c2cccn3c(CNC(=O)c4cc(Cl)ccc4F)nnc23)n1	SNCA expr inh inconclusive, KDM5B inh 22µM
COCC(=O)N(C1CCOCC1)C1CCN(C(=O)c2cc(F)ccc2Cl)CC1	none
Cc1ccc(CC(=O)N2C[C@@H](COc3ccccc3)[C@H](C(N)=O)C2)cc1	none
COCCNC(=O)c1ccc2c(c1)N(C)C(CC(=O)NCC(F)(F)F)CO2 (centres undefined)	KDM5B inh 20µM
COCCN1Cc2ccc(NCC(C)C)nc2C(C)(C(=O)NCc2cccnc2)C1 (centres undefined)	KDM5B inh 32µM
Cn1cc(-c2cccc(C(F)(F)F)c2)c2nc(CNc3ccccc3)cn2c1=O	SNCA expr inh inconclusive, KDM5B inh 35µM
COc1ccc(CCN2CC(C(=O)N3CCC(CO)CC3)CCC2=O)cc1 (centres undefined)	SNCA expr inh inconclusive
COCCN1CCC2(C1)CN(C)c1ccc(C(=O)Nc3ccccc3)cc12 (centres undefined)	SNCA expr inh 10µM, KDM5B inh 25.1µM
Cc1cccc(C(=O)N2CC[C@H](n3c(=O)n(C)c4cccnc43)C2)c1	none (no result: KDM5B inh)
O=Cc1cccn1-c1ccccc1Br	none (no result: SNCA expr inh, SNCA viab count, IP6K1 inh)
Cc1nnc2n1C(C)CN(C(=O)CCSc1ccc3c(c1)OCCO3)C2 (centres undefined)	none
O=C(c1cc(-c2ccc(F)cc2)nc2ccccc12)N1CCC(c2nc(C3CCOCC3)no2)C1 (centres undefined)	KDM5B inh 28µM
CCN(CC)C(=O)C1CCC(Cn2c(=O)c3sccc3n(Cc3ccccc3)c2=O)CC1 (centres undefined)	none (no result: SNCA expr inh, SNCA viab count, IP6K1 inh)
O=C(c1cc(-c2cccc(C(F)(F)F)c2)c2cccn2n1)N1CCOCC1	SNCA expr inh inconclusive (no result: KDM5B inh)
COc1ccc(-c2cc(C(=O)NC3CC3)c3c(C4CCCNC4)noc3n2)cc1 (centres undefined)	KDM5B inh 79µM
Cc1ccc(NC(=O)c2nc3sccn3c2-c2cccnc2)cc1	SNCA viab count inconclusive (no result: KDM5B inh)
CCCC(=O)c1cc2c(cc1NC(=O)c1ccccc1F)OCCO2	SNCA expr inh 14µM, KDM5B inh inconclusive
